Screening results from PubChem.
Pf growth 48h: inhibits P. falciparum growth in the first generation, 48 h; P. falciparum luciferase growth in erythrocytes, 48 h; Potency, µM (highest dose often 28.7 µM), most hits filed as inhibitors; 310,000 tested, 5.9% active; AID 504832; active = well fitted inhibition curve with a large enough effect; inconclusive = small, poorly fitted or top-dose-only effect, or another doubt; inactive = no such curve, though single readings can be large or run the other way
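Luminescence readout; reporter = integrated firefly luciferase in P. falciparum. RBC culture at 2% hematocrit, 0.1% parasitemia final, 37 C/5% CO2; decreased signal taken as growth inhibition.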
Pf growth 96h: P. falciparum growth inhibition at 96 hour, primary screen for plastid delayed-death inhibitors. P. falciparum luciferase reporter growth, 96 h. Potency, µM (titrated, usually from 28.7 µM), usual class: inhibitors. 320,000 tested, 6.9% active. AID 504834; active = well fitted inhibition curve with a large enough effect; inconclusive = small, poorly fitted or top-dose-only effect, or another doubt; inactive = no such curve, though single readings can be large or run the other way
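Erythrocytes infected with luciferase-expressing P. falciparum were dispensed at 2% hematocrit and 0.05% parasitemia (final), then incubated with compounds 96 hours at 37 C in 5% CO2. Luminescence after detection reagent addition reported growth.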
RE007 growth inh: less growth of the S. pombe RE007 Vpr strain; S. pombe RE007 Vpr strain, BacTiter-Glo ATP luminescence, 24 h; Potency, µM (titrated, usually from 92.2 µM), usual class: inhibitors; 360,000 tested, 0.21% active; active = well fitted falling curve with a large enough effect; inconclusive = small, poorly fitted or top-dose-only effect; inactive = no such curve, though single readings can be large or run the other way; also: nearly all actives have a fitted effect of over 50% in size
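Fission yeast RE007 carrying one integrated HIV-1 vpr copy, seeded at OD 0.01 in PMG+AL medium with 23 nL pinned compound. Grown 24 h at 30 degrees; viability read by BacTiter-Glo luminescence after 5 min.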
SARS PLpro yeast: blocks SARS-CoV papain-like protease in a yeast assay | Potency, µM (series often up to 32.9 µM), most hits filed as activators | S. cerevisiae expressing SARS-CoV PLpro, growth rescue | 330,000 tested, 0.19% active | AID 485353; also: nearly all actives have a fitted effect of over 55% in size
NS1 function inh: blocks influenza NS1 protein function; Potency, µM (doses to about 46.1 µM); 270,000 tested, 0.4% active; AID 2326; also: actives are rising curves; nearly all actives have a fitted effect of over 50% in size
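OD600 was taken as the measure of yeast growth restored by compound in an NS1-expressing S. cerevisiae strain. Cells had been washed out of glucose medium and diluted 1:100 into galactose -URA medium, pH 6.0.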
Hits are given with their value; . = inactive; ? = inconclusive; / = no result given; ! = not confirmed by another sample; [ ] = another dose, or the depositor's remark. Hits are enriched below; roughly 9.5% of the tested compounds scored in any of these assays. Unless noted, calls follow the shape of the full dose curve.

SMILES	Pf growth 48h	Pf growth 96h	RE007 growth inh	SARS PLpro yeast	NS1 function inh
CCN(c1cccc(C)c1)c1nc2ccsc2c(=O)s1	.	8.3µM	.	.	.
COc1ccc(/C=C/C(=O)C23CC4CC(CC(C4)C2)C3)cc1CN1CCOCC1	13µM	.	.	.	/
N#CC(C(=O)NC1CC1)c1nc2ccccc2nc1N1CCCC1 (configuration not stated)	.	.	.	.	.
CC(=O)[C@@]1(O)CC[C@H]2[C@@H]3CCC4=CC(=O)CC[C@]4(C)[C@H]3CC[C@@]21C	?	?	.	.	.
Cc1ccc(-c2[nH]c3cc(C(=O)NCCCn4ccnc4)ccc3c(=O)c2O)cc1	13µM	?	.	?	.
O=C(CNC(=O)c1ccc(Cl)cc1)NCCCn1ccnc1	10µM	?	.	.	.
O=C(O)CCCC/C=C(\c1ccccc1)c1cccnc1	.	1.7µM	/	/	/
COC(=O)c1ccc(C(=O)OC)c(NC(=O)COC(=O)CCOc2ccc(C)cc2)c1	.	.	.	/	/
C=CC1=C(C(=O)O)N2C(=O)[C@@H](NC(=O)C(N=O)c3csc(N)n3)[C@H]2SC1 (some centres not stated)	.	.	/	/	/
CCN(CC)C(=O)C1CCCN(c2ccc([N+](=O)[O-])cc2/C=N/NC(=O)c2cccc([N+](=O)[O-])c2)C1 (configuration not stated)	?	10µM	.	.	.
CC(C)NCC(O)(c1ccc(Cl)cc1)c1ccc(Cl)cc1	12µM	1.5µM	.	.	/
CCN(Cc1ccncc1)C(=S)Nc1ccccc1	.	2.9µM	.	.	.
O=C(NCc1cc(C(F)(F)F)cc(C(F)(F)F)c1)c1cc(-c2cc(F)ccc2OCC2CCCO2)n[nH]1 (configuration not stated)	/	/	.	/	/
Cc1ccc(CSCCNC(=O)c2ccc(Cl)c(S(=O)(=O)N3CCOCC3)c2)cc1	/	5.2µM	.	.	.
OC1(c2ccccc2F)CCN(Cc2nnnn2Cc2ccc(F)cc2)CC1	.	.	.	.	.
CCN(CC)S(=O)(=O)c1cc(NC(=O)C(C)OC(=O)c2[nH]c(C)c(C(C)=O)c2C)ccc1C (configuration not stated)	3.7µM	?	.	.	.
COC(=O)[C@@H](Cc1c[nH]c2ccccc12)NCc1cccc(B(O)O)c1	/	/	.	/	/
O=C(NC1CCCC1)c1nc(-c2ccco2)oc1-c1ccccc1	/	/	.	/	/
Cc1cccc(N2CC(O)(c3cccs3)[N+]3=C2CCCC3)c1 (configuration not stated)	.	.	.	.	/
CCN(CC)c1nc2ccccc2c(N)c1-c1ccccc1	15µM	.	.	.	.
O=C(NCCC1=CCCCC1)c1cc(S(=O)(=O)N2CCOCC2)c(Cl)cc1Cl	?	.	.	.	/
CCCc1cc(=O)oc2cc(OCC(=O)N3CCN(C(=O)C4COc5ccccc5O4)CC3)ccc12 (configuration not stated)	?	12µM	.	.	.
CC[C@H]1OC(=O)[C@H](C)[C@@H](O[C@H]2C[C@@](C)(OC)[C@@H](O)[C@H](C)O2)[C@H](C)[C@@H](O[C@@H]2O[C@H](C)C[C@H](N(C)C)[C@H]2O)[C@](C)(O)C[C@@H](C)CN(C)[C@H](C)[C@@H](O)[C@]1(C)O	13µM	0.13µM	.	/	/
CC(C)(C)NCc1cc(Br)ccc1OCc1cccs1	?	.	.	.	.
CCN(CC1CCCO1)C(=O)CCc1nnc(CCc2ccc(OC)cc2)o1 (configuration not stated)	.	.	.	.	.
SMILES	Pf growth 48h	Pf growth 96h	RE007 growth inh	SARS PLpro yeast	NS1 function inh
COc1ccc(C(=O)CN2CCCCC2)cc1	.	.	.	.	/
Cc1ccc(S(=O)(=O)N(C)c2ccc(OCC(=O)Nc3ccc(C(=O)N(C)C)cc3)cc2)cc1C	?	?	.	.	/
Cc1ccc(N(CC(O)CN2CCOCC2)S(=O)(=O)c2ccc([N+](=O)[O-])cc2)cc1 (configuration not stated)	.	.	.	.	.
CCCCn1c(N)c(N(CCOC)C(=O)C2CCN(S(=O)(=O)c3ccc(C)cc3C)CC2)c(=O)[nH]c1=O	13µM	?	.	.	/
O=S(=O)(Nc1ccon1)c1ccc(F)c(F)c1	.	?	.	.	.
COc1ccc(Br)c(Cn2c(C)c(C(=O)NCc3ccc(F)cc3)sc2=O)c1	/	/	.[18.4 µM]	/	/
Cn1c(SCc2cccc(F)c2)nnc1-c1ccncc1	?	?	.	.	.
Cc1c2cnn(CC(=O)NCCCN3CC(C)CC(C)C3)c(=O)c2c(C)n1Cc1ccccc1Cl (configuration not stated)	6.6µM	.	.	.	.
CCC1OC(=O)C(C)[C@@H](O[C@H]2C[C@@](C)(OC)C(O)C(C)O2)C(C)[C@@H](O[C@@H]2OC(C)CC(N(C)C)C2O)[C@@](C)(O)CC(C)C(=O)[C@@H](C)C(O)[C@]1(C)O (some centres not stated)	.	?	/	/	/
COc1ccc(N2CCN(CCCNS(=O)(=O)c3c(C)noc3/C=C/N(C)C)CC2)cc1	2.9µM	?	/	.	?
Cc1noc(C)c1COc1cccc(C(=O)OCCOc2ccc(F)cc2)c1	?	13µM	.	.	.
CCCCN1CN(Cc2ccccc2)CNC1=S	.	9.3µM	.	?	.
O=C(NCO)c1cccnc1	/	/	.	/	/
COC(=O)C(Cc1c[nH]c2ccccc12)NC(C)=O (configuration not stated)	.	4.1µM	.	.	.
Cc1cc(C)c(C(O)c2ncc(-c3ccccc3Cl)[nH]2)c(C)c1 (configuration not stated)	/	/	.	/	/
Fc1ccc(-[n+]2nc(Nc3ccccc3)sc2-c2c(Cl)cccc2Cl)cc1	?	?	.	.	.
COc1ccccc1N(CC(O)COc1c(C)cc(C)cc1C)S(=O)(=O)c1ccccc1 (configuration not stated)	12µM	13µM	.	.	.
Cc1ccc2oc(C(=O)N3CCCCCC3)c(C)c2c1	.	13µM	.	.	.
CC(C)Sc1nc2c(cnn2-c2ccc(Cl)cc2)c(=O)[nH]1	.[0.00184 µM]	.	.	.	.
CCN(CC)C(=O)C1CCCN(c2ccc([N+](=O)[O-])cc2[N+](=O)[O-])C1 (configuration not stated)	.	.	.	.	.
Cc1ccc(SC(c2ccc(C)cc2)C(Cn2cncn2)C(=O)c2ccccc2)cc1 (configuration not stated)	/	?	.	.	.
CCOC(=O)c1cc2c(=O)n3ccccc3nc2n(CC(C)C)c1=NC(=O)c1ccco1	10.4µM	/	.	.	.
CCCCn1c(N)c(N(CC(C)C)C(=O)C(C)SCc2nc3sc(C)c(C)c3c(=O)[nH]2)c(=O)[nH]c1=O (configuration not stated)	12µM	.	.	.	/
CCOC(=O)N1CCN(C(=O)c2oc3ccc(S(=O)(=O)N4CC(C)CC(C)C4)cc3c2C)CC1 (configuration not stated)	?	/	.	.	.
COc1cc(S(=O)(=O)N2CC(=O)Nc3ccccc32)ccc1NC(C)=O	.	.	.	.	.
SMILES	Pf growth 48h	Pf growth 96h	RE007 growth inh	SARS PLpro yeast	NS1 function inh
CCN(CC)C(=O)CSc1nnc(CCCCCNC(=O)OC(C)(C)C)o1	?	10µM	.	.	.
CC1=Nc2cc(C(=O)N3CCCCC3)ccc2Sc2ccc(C)cc21	9.28µM	.	.	.	.
CCCS(=O)(=O)N1CCC(C(=O)NC2CCCC(C)C2C)CC1 (configuration not stated)	.	9.3µM	.	.	.
CC1CC(C)CN(C(=O)/C=C/c2ccc([N+](=O)[O-])s2)C1 (configuration not stated)	.	9.3µM	.	.	/
Cc1ccc(C)c(Cn2c3ccccc3c3cnn(CC(=O)NCCCN4CCOCC4)c(=O)c32)c1	13µM	?	.	.	.
COC(=O)[C@H]1[C@H]2C[C@@H]3c4[nH]c5ccccc5c4CCN3C[C@H]2C[C@@H](OC(=O)c2cc(OC)c(OC)c(OC)c2)[C@@H]1OC	0.38µM	.	/	/	/
O=C(NC(Nc1nc2ccc([N+](=O)[O-])cc2s1)(C(F)(F)F)C(F)(F)F)c1cccnc1	7.4µM	?	.	.	.
CC(=O)Oc1ccc(N(C(C)=O)S(=O)(=O)c2ccc(C)c([N+](=O)[O-])c2)cc1	.	2.62µM	.	.	.
